Screening data deposited in PubChem by Broad Institute.
aSyn 5UTR act: Activators via SNCA 5'UTR binding, MLPCN; activity score, % (tested at 7.5 µM), hits read low; alpha-synuclein 5'UTR reporter, activators screen; actives 7.1% (n = 300,000); AID 1814, 2009; in the data active means activity score below about -60%
An asterisk follows results filed as active. The list is a sample of the results.

SMILES	aSyn 5UTR act
COc1ccc(C(=O)c2ccsc2N)cc1	-97.3*
Cc1cccc(NC(=O)C2C3CCCCC32)c1 (stereo not given)	-116.9*
Nc1cccc2nc3ccccc3cc12	100.6
Clc1ccc(/C=N/NC(=Nc2ccccc2)c2ccccn2)c(Cl)c1	-81.9*
Cn1c(CN2CCCCC2)nc2cc(NC(=O)c3ccc(Cl)cc3)ccc21	-65.7*
O=C1c2ccccc2C(Nc2ccc3c(c2)OCCO3)N1Cc1ccc2c(c1)OCO2 (stereo not given)	-72.3*
COc1cc2c(cc1NC(=O)CN1CCN(S(=O)(=O)c3ccccc3F)CC1)oc1ccccc12	-90.8*
COc1ccc(NC(=O)/C=C/c2ccccc2)cn1	-116.1*
N#C/C(=C\C1CC=CCC1)c1nc2ccccc2[nH]1 (stereo not given)	-65.6*
CC(C)(C)c1ccc(C(=O)NCCC(=O)N2CCCC2)cc1	-105.1*
O=C(Cc1nc2ccccc2[nH]c1=O)c1ccccc1	-172.2*
CC1(C)CC(=O)C=C(NNC(=O)c2ccccc2O)C1	-92.6*
CCCc1cc(C(=O)Nc2nnc(C)s2)cs1	-115.1*
CCn1c(=NC(=O)c2ccco2)sc2cccc(F)c21	-125.9*
Nc1nnc(-c2ccc(Cl)cc2Cl)s1	-108.4*
CC1CCC(C(C)C)C(OC(=O)Cn2c(-c3ccccc3)[n+](C)c3ccccc32)C1 (stereo not given)	76.9
O=C(Nc1ccc(N2CCOCC2)nc1)c1cccs1	-104.1*
COc1ccc(C(=O)Nc2ccc(N3CCN(C)CC3)cc2)cc1OC	-82.1*
Cc1ccc(SC[C@H](CC(C)C)N2CCN(C)CCC2=O)cc1	-135.0*
Cc1ccc(NC(=O)C2CCCN(c3ncccn3)C2)c(C)c1 (stereo not given)	-78.5*
CC1CCN(C(=O)CNC(=O)c2ccc(Cl)cc2Cl)CC1	-81.0*
Cc1ccc(C(=O)c2ccc(N3CCOCC3)c(F)c2)cc1	-109.0*
O=C(Cc1ccc(-c2ccccc2)cc1)Nc1ncccc1O	-96.6*
CCOc1ccc(C(=O)Nc2nc3ccccc3[nH]2)cc1OCC	-172.0*
Cc1ccc(NC(=S)NNC(=O)c2ccco2)cc1	-74.3*
SMILES	aSyn 5UTR act
Cc1cccn2c(=O)c3cc(C(=O)N4CCCCC4)sc3nc12	-64.1*
Cc1[nH]n(C(N)=S)c(=O)c1N=Nc1cccc([N+](=O)[O-])c1C	-163.8*
CC(=O)Nc1nc(-c2ccc3c(c2)CC(C)N3C(=O)C2CC2)c(C)s1 (stereo not given)	-295.2*
O=C(c1ccc(-c2cccc(C(F)(F)F)c2)o1)N1CCOCC1	-71.2*
CC(C)(C)NC(=O)C(=O)NNC(=O)c1cccc(F)c1	-89.4*
O=C1Nc2cc(C(=O)NCCCN3CCCC3)ccc2S/C1=C\c1ccccc1	-93.6*
Cc1csc(N/N=C/c2c(F)cccc2Cl)n1	-74.2*
O=C(N/N=C/c1c[nH]c2ccccc12)c1ccc2c(c1)OCCO2	-139.7*
CCNC(=S)N/N=C/c1sccc1C	-71.4*
O=C(NC(=S)Nc1ccc(O)cc1)c1ccccc1Cl	-160.8*
Cc1cccc(Nc2cc(C)c3c(O)cccc3n2)c1C	-100.6*
Cc1ccc2nc(NC(=O)c3ccc4ncsc4c3)sc2c1	-145.3*
CSc1ccc(CNc2ccc(Cl)cc2)cc1	-114.1*
Cc1cccc(NC(=O)Nc2ccccn2)c1C	-70.6*
O=C(COC(=O)c1ccccc1-n1cnnn1)c1ccc(Br)cc1	-94.7*
N#C/C(=C/c1cccs1)c1nc2ccccc2[nH]1	-201.4*
CC(C)(C)NC(=O)C(c1ccncc1)N(Cc1ccco1)C(=O)c1ccc(-c2ccccc2)[nH]1 (stereo not given)	-82.8*
COc1ccc(NC(=O)Nc2cccc(Cl)c2Cl)c(OC)n1	-71.9*
O=C(Nc1ccc2c(c1)OCO2)N1CCN(S(=O)(=O)c2ccc(Cl)cc2)CC1	-67.8*
Cc1cnc(NC(=O)c2cccs2)s1	-82.3*
COc1ccc(-c2nnc(SCC(=O)N3CCCC3)o2)c(OC)c1	-82.8*
COc1ccc(NC(=O)/C=C/c2ccc3c(c2)OCO3)cc1	-90.6*
COc1ccc2c(c1)O/C(=C\c1ccco1)C2=O	-119.5*
CC1CCN(C(=O)CSCc2ccc(Cl)cc2)CC1	-95.5*
O=C(c1ccc2nc(Cc3cccc(Cl)c3)oc2c1)N1CCOCC1	-98.6*
SMILES	aSyn 5UTR act
S=C(Nc1ccc(Nc2ccccc2)cc1)NN1CCOCC1	-99.2*
COc1ccc(NC(=S)Nc2cccc3cnccc23)cc1	-72.5*
Cc1ccc(-c2cc(C(=O)NCc3cccs3)no2)cc1	-122.3*
COc1ccc2nc(-n3c(O)c(C4=c5ccccc5=NC4=O)[nH]c3=S)sc2c1	-74.2*
CCCNC(=O)c1ccccc1NC(=O)c1ccc2c(c1)NC(=O)C(C)S2 (stereo not given)	-96.1*
O=C(CSc1nnc(-c2ccc(OC(F)F)cc2)o1)N1CCOCC1	-67.0*
Cc1ccc(N2C(=O)c3ccccc3NC2(C(=O)O)c2ccccc2)cc1Cl (stereo not given)	-68.4*
COc1cc2c(cc1OC)C(c1ccccc1)N(C(=O)c1cccc(S(C)(=O)=O)c1)CC2 (stereo not given)	-67.1*
S=C(Nc1ccc(Cl)cc1)c1nc2ccccc2s1	-126.7*
COc1ccc2oc(-c3ccc(C)c(NC(=O)c4ccc(N5CCOCC5)c([N+](=O)[O-])c4)c3)nc2c1	-94.7*
O=C(CCCC(=O)c1ccc(O)cc1)c1ccc(O)cc1	-70.8*
CCOc1ccc(-c2cn3ccccc3n2)cc1[N+](=O)[O-]	-159.9*
CC(=O)Nc1ccc(-c2csc(Nc3ccc(Cl)cn3)n2)cc1	-127.3*
COc1ccc(-c2nc(CS(=O)CC(=O)NCCC3=CCCCC3)c(C)o2)cc1 (stereo not given)	-86.1*
CCCC1CCc2c(sc(NC(=O)c3cccs3)c2C(N)=O)C1 (stereo not given)	-99.0*
COc1ccccc1CCC(=O)Nc1ncc(C)s1	-82.5*
CC(C)(C)C1=CC=C(C(C)(C)C)C(=O)C1=O	-72.8*
C=CCC1(CC=C)CCCN1C(=O)C1CCC(=O)N(CCc2ccc(OC)cc2)C1 (stereo not given)	-209.6*
CC(=O)N1CC(=O)N=C1SCC(=O)Nc1nc(C)c(-c2ccccc2)s1	-78.9*
O=C(Nc1nnc(C(F)(F)F)s1)c1ccc(Br)s1	-75.5*
N=c1ccn(CC(=O)c2ccc(-c3ccccc3)cc2)cc1	109.6
COc1ccccc1C(=O)NNC(=O)c1cccc(Cl)c1	-65.9*
O=C(NCCC1=CCCCC1)C(=O)c1c[nH]c2ccccc12	-81.5*
COc1cc(C)ccc1OCCCOc1ccccc1Br	-149.0*
O=C(Nc1ccc(F)cc1)NC1CCCCC1	-111.2*
SMILES	aSyn 5UTR act
CCn1c2ccccc2c2cc(Nc3cc(C)nc4ncnn34)ccc21	81.7
COC(=O)c1ccc(-c2ccc(/C=N/N3C(=O)C4C5C=CC(CC5)C4C3=O)o2)cc1 (stereo not given)	-191.1*
CS(=O)(=O)c1nc(-c2ccccc2)cc(C(F)(F)F)n1	-111.2*
Cc1ccnc(NC(=O)c2cc3ccccc3o2)c1	97.0
Oc1ccccc1Nc1ncnc2c1oc1ccccc12	-88.0*
CO/C([O-])=N/c1c[n+](-c2ccc(C)cc2)no1	-61.5*
CCOC(=O)c1c(C)[nH]c(C(=O)N/N=C\c2ccccc2O)c1C	86.8
O=C(NCCc1ccccc1F)C(=O)Nc1nccs1	-122.1*
COc1ccc(O)c(-c2cc(-c3ccccc3Cl)[nH]n2)c1	-115.3*
Cc1cc(C)n(-c2nc(N(c3ccccc3)c3ccccc3)nc(-n3nc(C)cc3C)n2)n1	57.0
Cc1ccc(NC(=O)N2C(=O)C3(OCCO3)c3ccccc32)cc1	-164.5*
CCC1(c2ccc(Cl)cc2)NC(=S)N(c2ccc(C)cc2)N1 (stereo not given)	-307.7*
CC(C)c1ccc2[nH]c(O)c(N=NC(=O)c3ccc(CSc4nncn4C)cc3)c2c1	-71.8*
CSc1ccccc1OCc1cc(C(=O)N[C@H]2CCCCNC2=O)no1	-83.1*
Fc1ccccc1/C=N/Nc1ncnc2ccccc12	-241.1*
Cn1/c(=N\NC(=O)c2ccccc2Cl)sc2ccccc21	-89.2*
O=C(NCc1ccc(F)cc1)Nc1ccc(Cl)cc1	-64.8*
